Keap1-Nrf2 PPI: inhibitors of human Keap1-Nrf2 protein-protein interaction. Keap1 Kelch-Nrf2 peptide fluorescence polarization, 1536-well. AID 504523. inhibition, % at 9.4 µM. hit rate 0.15% among 340,000; in the data active = inhibition above about 12%;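 also: human Keap1 Kelch domain with fluorescein labeled Nrf2 9mer peptide probe; 0% = neutral control wells and 100% = peptide positive control; higher means more block of Keap1 binding to Nrf2 peptide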
LANA-H2B inh: blocks KSHV LANA binding to histone H2A/H2B; Q9QR71; cell-free LANA-H2A/H2B peptide, fluorescence polarization; inhibition, % (concentration not given with the values); hit rate 0.6% among 320,000; AID 2629; in the data active = inhibition mostly above about 10%, no sharp cut-off; inactive = mostly below about 6.7%
RTF Ca sens act: increases calcium sensitivity of human cardiac regulated thin filaments; activation, % at 7.2 µM; hit rate 0.24% among 340,000; IANBD-labeled TnC RTF fluorescence at EC20 calcium; 0% EC20 calcium, 100% full calcium; P19429+P45379;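 active = activation above the mean over all tested compounds plus 3 SD, cut at about 30% in these data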;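 also: rise in fluorescence read as greater calcium sensitivity of cardiac thin filaments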
LANA DNA inh: blocks KSHV LANA C-terminal domain binding to DNA. hit rate 0.078% among 340,000. MBP-C-LANA/FAM-LBS DNA binding, fluorescence polarization. inhibition, % at 9 µM. AID 504423;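 active = highest replicate inhibition at or above 60% at 9 µM, even if other replicates fall short; inactive = all replicates below 60% inhibition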;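 also: 0% = neutral control wells and 100% = 4 µM acridine orange control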
RTF Ca sens inh: cardiac RTF calcium desensitization; P19429+P45379; IANBD-labeled cardiac RTF, Ca2+ fluorescence; inhibition, % at 7.15 µM; hit rate 0.12% among 340,000;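 active = inhibition above the mean inhibition of all tested compounds plus 3 SD, cut at about 17% in these data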;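 also: assay run at fixed EC70 calcium of 1.6 mM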
* hit, by the source's call; i = inactive; / = not tested or not shown; + = active, no number. A selection: hits, their analogues and other compounds. The true share with any hit is near 1%.

SMILES	Keap1-Nrf2 PPI	LANA-H2B inh	RTF Ca sens act	LANA DNA inh	RTF Ca sens inh
O=C(/C(Cl)=C/Nc1ccc(Br)cn1)C(F)(F)F	-2	1	-1	-2	2
Cc1cccc2c1NC(=O)C21OCC(CO)([N+](=O)[O-])CO1 (stereo not given)	-1	0	-8	-1	0
O=C(/C=C/c1ccco1)NC(=S)Nc1ccc(C(=O)O)cc1	-1	-1	-6	62*	-1
COc1ccc(CC(=O)Nc2ccc(OC)c(NC(=O)c3ccco3)c2)cc1	-4	31*	8	0	-4
COc1cccc(C(C(=O)NC2CCCCC2)N(C(=O)c2csnn2)C2CC2)c1 (stereo not given)	1	13*	3	2	0
CCOC(=O)/C(=C/C=C1\Sc2cc(OCC)c(OCC)cc2N1CC)C(C)=O	-460	-22	534*	-92	i
CC(=O)Nc1ccc2nc(NC(=O)c3ccc([N+](=O)[O-])s3)sc2c1	/	30*	/	/	/
COC(CN(C)C(=O)c1ccc(CS(=O)(=O)c2ccccc2C)o1)OC	-3	14*	6	0	-12
Cc1cc(/C=C2\NC(=S)N(C)C2=O)ccc1N1CCCC1	-62	-11	87*	-11	-234
Cc1c(O)cc2c(c1O)C(=O)CC(c1ccccc1)O2 (stereo not given)	1	1	-6	0	-1
Cc1cccc(NC(=O)C2C3CCCCC32)c1 (stereo not given)	0	-1	1	1	-3
O=C(Cn1cc(C(F)(F)F)ccc1=O)Nc1cccc(S(=O)(=O)N2CCOCC2)c1	7	22*	8	0	-8
CN1OC[C@@H]2CN(C(=O)CCc3ccccc3)[C@H](c3cccc(N4CCOCC4)c3)C[C@@H]21	0	/	-1	1	-11
CCN(CC)S(=O)(=O)c1ccc(C(=O)N2CCN(CCN3C(=O)c4cccc5cccc(c45)C3=O)CC2)cc1	/	-3	/	/	/
N#C/C(=C\c1ccc(N2CCOCC2)o1)C(=O)NCCc1ccccc1	-86	-33	64*	-27	-88
CCCN1CCN(C(=O)c2ccc(Sc3ccc(C)cc3)c(NC(C)=O)c2)CC1	-1	8	-3	-1	-10
CCCN(CCC)C(=O)C1CC(=O)OC12CCCCC2 (stereo not given)	2	13*	/	0	/
O=C(O)[C@H](Cc1ccccc1)NC(=O)N1CCC(Cc2ccccc2)CC1	-2	18*	4	1	-4
CC(=O)Nc1ccc(OCC(=O)c2cc(C)ccc2C)cc1	3	19*	1	-1	-5
COc1cc(N2CCCC2)ccc1C=O	0	1	7	-2	-9
CS(=O)(=O)c1ccc(NC(=O)c2cc3c(cc2Cl)N2CCCCCC2=NS3(=O)=O)cc1	-2	/	-1	1	-7
CCN1CCN(Cc2c(O)ccc3c(=O)c(-c4ccccc4OC)coc23)CC1	6	5	3	-1	-2
O=C(Nc1ccccc1C(=O)NCCCN1CCOCC1)c1ccc(Cl)cc1	1	88*	0	0	-6
NS(=O)(=O)c1ccc(CCNC(=O)COC(=O)/C=C/c2ccc(Cl)cc2)cc1	-5	-6	5	1	5
CN(C)S(=O)(=O)c1ccc(Cl)c(NC(=O)COC(=O)[C@@H]2CCCN2C(=O)c2cccs2)c1	0	-2	4	0	-13
SMILES	Keap1-Nrf2 PPI	LANA-H2B inh	RTF Ca sens act	LANA DNA inh	RTF Ca sens inh
Cc1cccn2c(=O)c3cc(C#N)c(=NC(=O)c4ccncc4)n(CCCOC(C)C)c3nc12	0	8.9*	-1	-2	6
Cc1ccccc1NS(=O)(=O)c1ccc(C(=O)NCC(c2ccco2)N(C)C)cc1 (stereo not given)	0	20*	0	0	-4
Cc1nn(C)c(Cl)c1CN1CCC(CO)(CCOc2ccccc2)CC1	0	1	-1	-4	3
CN1CCN(CC(C)(C)NS(=O)(=O)c2ccc(Cl)cc2)CC1	-3	11	8	1	-11
Cn1ccnc1C(O)c1ccccc1 (stereo not given)	-1	-2	-4	0	0
CCOc1ccc(-c2cn(-c3ccc(OC)cc3)c(SC)n2)cc1	-2	-2	-4	0	1
O=C(Cc1ccc(NC(=O)C2CCCN(C(=O)C3CCC3)C2)cc1)Nc1ccc(C(=O)N2CCOCC2)cc1 (stereo not given)	-1	/	-9	2	-11
O=C(CN1C(=O)CCOc2ccccc21)Nc1ccc(Cl)c(S(=O)(=O)N2CCOCC2)c1	-3	-3	4	-1	-1
CN1C2CCC1/C(=C\c1ccccc1)C(=O)/C2=C\c1ccccc1	0	-2	-17	-6	-11
Cc1ccc(C2C=C(c3ccccc3)Nc3ncnn32)cc1 (stereo not given)	-1	-3	0	5	-15
COc1cc(/C=N/N2CCN(C3c4ccccc4-c4ccccc43)CC2)ccc1O	-4	26*	-5	-1	2
CCOC(=O)C1(Cc2cccc(Cl)c2)CCCN(C(=O)c2ccoc2C)C1 (stereo not given)	-6	95*	3	0	1
O=C(O)CCCCCCCCc1cn(CCc2c[nH]c3ccccc23)nn1	0	3	1	16	-6
O=C(c1coc(=O)c(Br)c1)N1CCCc2ccccc21	-1	-1	2	77*	1
CC1(C)CC(NC(=O)C(c2ccccc2)c2ccccc2)CC(C)(C)N1	1	8	2	-1	-4
CC1(OC(=O)CCc2ccccc2)C(=O)C=C2C=C(c3ccc(C#N)cc3)N(Cc3ccccc3)C=C2C1=O (stereo not given)	-1	1	-10	2	-9
COc1ccccc1C/C(N)=N/OC(=O)COc1cccc(C)c1C	-2	+	-3	-2	19*
O=C1C=C(c2ccc3ccccc3c2)C[C@@H](c2ccc(F)cc2)C1	2	21*	-2	-1	-7
Cc1ccc(C(C(=O)NC(C)(C)C)N(CC2CCCO2)C(=O)CCC(=O)Nc2ccccn2)cc1 (stereo not given)	-1	22*	-2	-1	-6
CC(C)c1ccc(N(CC(=O)NC2CCCCC2)C(=O)CNC(=O)c2ccco2)cc1	1	39*	-1	0	7

Bioassay records deposited in PubChem BioAssay by several laboratories.
